CYP2C19 inhib: inhibitors of human CYP2C19; inhibition, % at 5 µM; CYP2C19 Supersomes, luciferin-H EGE luminescence, 30 min; hit rate 21% among 96,000;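 active = CYP2C19 inhibition above a set limit at 5 µM in the primary screen, cut at about 50% in these data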;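 note: plate controls were negative control wells for no effect and 2.5 mM tranylcypromine positive control for full effect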
CYP2C9 activ: activators of human CYP2C9; AID 1024; activation factor at 5 µM; hit rate 1.4% among 96,000; recombinant CYP2C9, luciferin-H conversion, luminescence; active compounds read high; factor 1 = untreated enzyme, 0 = blocked;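 active = activation factor of 2 or more for CYP2C9 at a 5 µM dose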;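 note: 0 = sulfaphenazole-blocked wells and 1 = vehicle-only wells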
CYP2C9 inh: blocks human cytochrome P450 2C9; CYP2C9 Supersomes, luciferin-H conversion, luminescence; inhibition, % at 5 µM; hit rate 20% among 96,000;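 active = blocking of liver enzyme CYP2C9 beyond about 50% at 5 µM, limit read from the data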
CYP2C19 activ: increases human CYP2C19 enzyme activity; activation factor at 5 µM; 96,000 tested, under 10 active; P33261; recombinant CYP2C19, luciferin-H EGE luminescence; active compounds read high; 0 = fully inhibited enzyme, 1 = untreated enzyme; AID 1025;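 active = activation factor of at least 2 at 5 µM in the primary screen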;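 note: 0 = wells with 2.5 mM tranylcypromine and 1 = vehicle-only wells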
Cav3 T inh: blocks human Cav3.2 T-type calcium channel; O95180; Cav3.2-expressing cells, Fluo-4 calcium fluorescence FDSS; active compounds read low; B-score at 10 µM; hit rate 4% among 100,000; AID 449739;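 active = single-dose well whose peak fluorescence ratio is a statistical outlier from its plate by either plate-standardised score or position-corrected B-score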
An asterisk follows results filed as active; . = no result shown. In the library only some 27% were active in any assay of this set; here they are far more common.

SMILES | CYP2C19 inhib | CYP2C9 activ | CYP2C9 inh | CYP2C19 activ | Cav3 T inh
CC(C)CC(C(=O)NCC1CCCO1)N(C(=O)Cn1nnc(-c2ccc(F)cc2)n1)c1cccc(C(F)(F)F)c1 (stereo unspecified) | 40.3 | 0.6 | 39.9 | 0.6 | -5.04
O=C(Nc1ccc(-c2noc(COc3ccccc3Cl)n2)cc1)c1ccco1 | . | . | . | . | -0.0268
Cc1ccc(-c2ccc(CCC(=O)O)n2-c2ccc(O)cc2)cc1 | -3.1 | 0.8 | 24.3 | 1 | .
COCCNC(=O)C(C)N(c1ccc(OC)cc1)S(C)(=O)=O (stereo unspecified) | 23.3 | 1.3 | -28.7 | 0.8 | -0.42
CCCC(=O)Nc1nc2c(OC)ccc(OC)c2s1 | 29.7 | 0.4 | 60.9* | 0.7 | -0.634
Cc1ccc(Cn2nnc3c(=O)[nH]c(C4CCCN(C(=O)Nc5ccc(F)cc5)C4)nc32)cc1 (stereo unspecified) | -7.0 | 1 | -1.0 | 1.1 | 0.0591
CCOC(=O)CC(C#N)c1cn(C)c2ccccc12 (stereo unspecified) | 87.8* | 3.5* | -249.3 | 0.1 | 1.2
c1ccc(Cc2nn3c(-c4ccncc4)nnc3s2)cc1 | 99.0* | 0.2 | 83.7* | 0 | 0.00408
N#CCC(=O)NCCCOC(=O)Nc1ccc(Cl)c(Cl)c1 | -6.2 | 1 | 1.5 | 1.1 | -0.257
CCSc1nnc(NC(=O)c2cc(C)on2)s1 | 0.9 | 0.4 | 57.8* | 1 | 0.355
CSc1nc(Oc2ccc(C)cc2)cc(C(F)(F)F)n1 | -6.2 | 1 | 0.1 | 1.1 | 1.42
CCn1c(CSc2nc3ccccc3s2)nnc1SCC(=O)OC(C)(C)C | 18.3 | 1.1 | -8.9 | 0.8 | -1.93
CCCn1c(SCC(=O)Nc2cccc(C(=O)OC)c2)nnc1-c1cccnc1 | 43.2 | 0.5 | 50.7* | 0.6 | 1.95
C=CCNc1nc(N)c(C(=O)c2ccc3c(c2)OCO3)s1 | 89.7* | 1.3 | -31.5 | 0.1 | .
O=C(O)/C=C\C(=O)Nc1ccccc1C#Cc1ccc(Br)cc1 | -3.4 | 0.1 | 87.1* | 1 | -1.7
CCn1c(SCC(=O)Nc2nccs2)nnc1-c1ccc(S(=O)(=O)N2CCCCCC2)cc1 | 17.4 | 0.5 | 51.5* | 0.8 | -0.969
COc1ccc(N2CCN(CC(=O)Nc3nc4c(s3)CC(C)CC4)CC2)cc1 (stereo unspecified) | 43.0 | 0.4 | 57.1* | 0.6 | -2.92
CN1C(=O)C2(C(C#N)=C(N)N(c3cc(Cl)cc(Cl)c3)C3=C2C(=O)CC(C)(C)C3)c2ccccc21 (stereo unspecified) | 0.5 | 0.8 | 19.0 | 1 | -0.00789
COc1ccc(C2/C=C\CNCC(=O)N2Cc2ccc(F)cc2)cc1 (stereo unspecified) | . | . | . | . | -0.561
COc1ccc(C(OC(=O)c2c(C)noc2C)C(=O)NC2CCCC2)cc1 (stereo unspecified) | 50.4* | 0.2 | 79.7* | 0.5 | 0.993
Cc1ccc(-c2nnn(CC(=O)N(CC(=O)NC3CCCCC3)c3cnc4ccccc4c3)n2)o1 | . | . | . | . | -4.37*
CCC1CCCCN1C(=O)CSc1nnc(-c2ccc(Cl)cc2)o1 (stereo unspecified) | 82.5* | 0.7 | 32.8 | 0.2 | -2.42
CCN(CC)C(=O)N1c2ccccc2C=Cc2ccccc21 | 62.7* | 0.6 | 41.3 | 0.4 | -8.58*
CC(NC(=O)C1CCCN(S(=O)(=O)c2cnc[nH]2)C1)c1ccccc1 (stereo unspecified) | 69.8* | 0.3 | 73.7* | 0.3 | 0.837
CSC1=N/C(=C\c2ccccc2)C(=O)N1C | 2.3 | 0.9 | 14.7 | 1 | -0.469
SMILES | CYP2C19 inhib | CYP2C9 activ | CYP2C9 inh | CYP2C19 activ | Cav3 T inh
CN(C)c1ccc(NC(=O)CN2CCC(C(=O)c3ccc(F)cc3)CC2)cc1 | -8.6 | 1 | 1.9 | 1.1 | -1.6
Clc1ccccc1-c1nc2ccccc2c2nncn12 | 62.2* | 0.8 | 16.1 | 0.4 | 0.553
CCCn1c(SCC(=O)c2cc(C)ccc2C)n[nH]c1=O | 9.5 | 0.9 | 12.6 | 0.9 | 0.867
COc1ccc(/C=N/NC(=O)c2ccccc2O)cc1Cn1cc(Cl)cn1 | 10.6 | 0.5 | 50.8* | 0.9 | 0.32
N#C/C(=C/N1CCOCC1)c1ccccc1 | 53.2* | 0.8 | 18.6 | 0.5 | 0.0372
CCC(Oc1ccccc1)C(=O)Nc1ccc(-c2nnc(-c3ccco3)o2)cc1 (stereo unspecified) | 90.4* | 0 | 97.4* | 0.1 | .
CCC1=CC(c2ccccc2)n2ncnc2N1 (stereo unspecified) | . | . | . | . | 0.197
O=C(OC(C(=O)O)C(OC(=O)c1ccccc1)C(=O)NCc1ccccc1)c1ccccc1 (stereo unspecified) | -9.4 | 1.1 | -14.0 | 1.1 | 0.686
COc1ccc(Cl)cc1NC(=O)CN1C(=O)CSC1=O | -9.9 | 1.3 | -25.2 | 1.1 | 1.52
CN1CCN(C(=O)/C(=C/c2ccccc2)c2ccccc2)CC1 | 33.5 | 0.9 | 8.6 | 0.7 | 0.289
